About 18,000 (9%) of roughly 200,000 compounds were called active. The sample as a whole holds a higher share of actives than the screen did. A number with no mark means an inactive call. Rule as the data show it: active = inhibition above about 50%; inactive = the rest.
test: antileishmanial activity against promastigotes – primary screen (AID 1063); details: Leishmania major promastigotes, resazurin fluorescence viability; at 10 µM; stronger effect = higher value;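 also: promastigotes grown with compound for 44 hours at 28 °C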

Row | Compound | inhibition
1 | CCOc1ccc(C(=O)NC2CCN(CC(=O)NCc3cccs3)CC2)cc1 | -4.61%
2 | Cc1ccc(C(C[N+](=O)[O-])c2c(C)cc3ccccn23)cc1 (centres undefined) | 100% (active)
3 | COc1ccc(C(=O)Nc2ccc(NC(=O)C(C)C)nc2)cc1 | 25.1%
4 | O=C(CCc1ccccc1)Nc1nn[nH]n1 | -3.55%
5 | COc1ccc(N=C2SC(C(=O)Nc3ccc(F)cc3)CC(=O)N2C)cc1 (centres undefined) | 20.6%
6 | CCOc1cc(NC(=O)c2ccccn2)c(OCC)cc1NC(=O)c1ccc(OC)cc1 | -3.96%
7 | O=C1Oc2ccccc2C(=O)/C1=C/c1ccccc1O | 7.18%
8 | COc1cc2[nH]c(=O)n(Cc3ccc(C(=O)NC4CCN(Cc5ccccc5)CC4)cc3)c(=O)c2cc1OC | -5.05%
9 | COc1ccc(-n2c(SCC(=O)NCc3ccco3)nnc2-c2c[nH]c3ccccc23)cc1 | 97.7% (active)
10 | Cc1ccc(-c2nn(-c3cccc(F)c3)cc2CNCCc2ccncc2)o1 | 56.8% (active)
11 | CNC(=S)N1CCC(NC(=O)C(Cc2ccc(F)cc2)NC(C)=O)CC1 (centres undefined) | -5.13%
12 | CC(C)N(C(=O)Cn1cc(SCC(=O)N2CCCC2)c2ccccc21)C(C)C | -0.03%
13 | COc1cccc(-n2c(=S)sc3c(=O)n(-c4ccccc4OC)c(SCC4OCCO4)nc32)c1 | 19.1%
14 | C=CCc1cccc2cc(C(=O)NC3CCCC3)c(=O)oc12 | 3.36%
15 | CCOC(=O)c1c(-c2cccc(N)c2)cn2ccccc12 | 0.87%
16 | O=C(CCn1c(=O)[nH]c2ccccc2c1=O)NCCCN1CCN(c2cccc(Cl)c2)CC1 | 3.18%
17 | Cc1ccccc1-n1c(C)cc(/C=C2\NC(=O)NC2=O)c1C | 7.26%
18 | Cc1cc2nc(C(F)(F)F)cc(-c3cccs3)n2n1 | 2.4%
19 | CC(=O)c1ccc(N2CCN(S(=O)(=O)c3c(C)[nH]c(=O)[nH]c3=O)CC2)cc1 | -5.88%
20 | CCOc1c(OC)cc(C2C(C#N)=C(N)Oc3n[nH]c(-c4ccncc4)c32)cc1OC (centres undefined) | 6.78%

Row | Compound | inhibition
21 | Cc1onc(C(=O)NCc2ccc(F)cc2)c1[N+](=O)[O-] | -5.34%
22 | CCCNCc1cc(OCC)c(OCC(=O)Nc2ccccc2)cc1Br | 33.5%
23 | O=C(CSc1nnc(-c2cccs2)n1Cc1ccccc1)N1CCc2ccccc2C1 | 83.6% (active)
24 | Cc1ccc(/C=C(\C#N)C(=O)Nc2cccc3ncccc23)o1 | 55.2% (active)
25 | COc1ccc(C2(CNC(=O)Cc3ccc(OC)c(OC)c3)CCCC2)cc1 | 0.15%
26 | O=C(Cc1ccc(F)cc1)N1CCN=C1SCc1cccc([N+](=O)[O-])c1 | 46.3%
27 | Cc1ccc(NC(=O)O/N=C/c2cccc([N+](=O)[O-])c2)cc1 | -3.19%
28 | COc1ccc2[nH]c(=O)c(CNc3ccc(C)c(C)c3)cc2c1 | 98.6% (active)
29 | CC1=NN(c2ccccc2)C(=O)C1C(=O)c1ccc([N+](=O)[O-])cc1 (centres undefined) | -7.88%
30 | N/C(Cc1ccc([N+](=O)[O-])cc1)=N\OC(=O)COc1ccc2ccccc2c1 | -4.21%
31 | CCNC(=O)NNC(=O)C1CC(c2cccs2)=NO1 (centres undefined) | -8.39%
32 | COc1cccc(C(=O)Nc2cccnc2)c1OC | -4.33%
33 | COc1ccc(C2CC(=O)Nc3sc(=N)c4c(N)c(C#N)c(N)nc4c32)cc1OC (centres undefined) | -5.32%
34 | CC(C)(C)CN1CCNC(=O)C1CC(=O)NC1Cc2ccccc2C1 (centres undefined) | -0.33%
35 | Cc1cccc(N(CC(=O)N2CCOCC2)S(C)(=O)=O)c1 | 0.32%
36 | COc1ccc(NC(C)=O)cc1NC(=O)CN1CCN(c2ccccn2)CC1 | -3.06%
37 | COc1ccccc1-c1nnc(NC(=O)c2ccc3ncsc3c2)o1 | 80.7% (active)
38 | CN1CCN(Cc2c(O)ccc3c2oc(=O)c2ccccc23)CC1 | 3.53%
39 | CCn1c(CSCc2c(Cl)cccc2Cl)n[nH]c1=S | 81.2% (active)
40 | CCc1cccc2c(=O)c(C(=O)NCCCOC)c[nH]c12 | -1.23%

Row | Compound | inhibition
41 | Fc1ccccc1Cc1ccc(Cl)nn1 | -4.31%
42 | CC(C)(C)CC(C)(C)NCC(O)COCCOc1ccc(Br)cc1 (centres undefined) | 96.6% (active)
43 | S=C(NCc1ccco1)Nc1ccc2c(c1)OCCO2 | -4.58%
44 | CN(C)S(=O)(=O)c1cc(NC(=O)CN2C(=O)NC3(CCCc4ccccc43)C2=O)ccc1Cl (centres undefined) | 57.4% (active)
45 | Cc1cccc(N2C(=O)CC(SC(N)=Nc3ccccc3)C2=O)c1 (centres undefined) | 45.7%
46 | COc1ccccc1NC(=O)C1=C(C)NC(=O)NC1c1ccc(C)s1 (centres undefined) | 5.44%
47 | O=C(CN1C(=O)NC2(CCCCCC2)C1=O)NC1CC1 | -1.36%
48 | O=C(CSc1nnc(-c2c[nH]c3ccccc23)n1-c1ccc(F)cc1)NCc1ccco1 | 52.5% (active)
49 | Cc1cc(C)cc(OCC(=O)NCc2cc(C)nc3ccccc23)c1 | 36.5%
50 | COc1cccc(CN(C)CC(=O)Nc2sc3c(c2C#N)CCC3)c1 | -4.03%
51 | Cc1ccc(/C=N/NC(=O)C(NC(=O)c2ccccc2)c2n[nH]c(=O)c3ccccc23)cc1 (centres undefined) | -1.59%
52 | O=C(CN1CCSCC1)N/N=C/c1ccc(Cl)cc1 | 7.06%
53 | O=C(CCC1CCCN(Cc2ccc(O)c(Cl)c2)C1)NCc1ccccc1F (centres undefined) | 45.2%
54 | Cc1cccc(-c2nc3ccccc3c(=O)n2NC(=O)Cc2ccc(Cl)cc2)c1 | 53% (active)
55 | Cc1cccc2cc(CN(Cc3cccs3)C(=S)NCc3ccco3)c(=O)[nH]c12 | 46%
56 | COc1ccc(N(C(=O)c2cccnc2)S(=O)(=O)c2ccc3c(c2)n(C)c(=O)n3C)cc1 | 0.4%
57 | COc1cccc(-c2ccc(C#N)c(SCC(=O)NCCc3ccc(Cl)cc3)n2)c1 | 50.9% (active)
58 | CCOCCCNC(=O)C(NC(=O)Cc1c[nH]c2ccccc12)c1ccc(OC)cc1 (centres undefined) | -7.71%
59 | CCc1ccc2c(c1)C1(NN=C(c3ccccc3)S1)C(=O)N2 (centres undefined) | 99.1% (active)
